# Reference: PubChem BioAssay AID1159580 (chemical genetic matrix, 2015)
# Among all 5,500 compounds or so, about 2,000 (36%) were called active. About 18% were inconclusive and are not listed. The list shows a part of the results. A number with no mark means an inactive call. Rule as the data show it: active = normalized growth mostly below about 0.91 (no sharp cut-off); inconclusive = no clear call, values can overlap the other calls; inactive = mostly above about 0.92.
# Test: chemical genetic growth profiling, strain panel (AID 1159580);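 also: tested at 20 µM; growth read once vehicle control cultures reached saturation at 30 °C; 1 = growth at the plate median or of vehicle wells; lower values mean less growth of the strain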
# Conditions: S. cerevisiae deletion strains, growth OD
# [1] = locus YAR019C, strain CDC15, hits give low values
# [2] = locus YBL105C, strain PKC1, hits give low values
# [3] = locus YBR135W, strain CKS1, hits give low values
# [4] = locus YBR136W, strain MEC1, hits give low values
# [5] = locus YBR160W, strain CDC28, hits give low values
# [6] = locus YDL017W, strain CDC7, hits give low values
# [7] = locus YDL028C, strain MPS1, hits give low values
# [8] = locus YDL101C, strain DUN1, hits give low values
# [9] = locus YDL108W, strain KIN28, hits give low values
# [10] = locus YDL132W, strain cdc53, hits give low values
# [11] = locus YDL214C, strain PRR2, hits give low values
# [12] = locus YDR052C, strain DBF4, hits give low values
# [13] = locus YDR054C, strain cdc34, hits give low values
# [14] = locus YDR226W, strain ADK1, hits give low values
# [15] = locus YDR477W, strain SNF1, hits give low values
# [16] = locus YER123W, strain YCK3, hits give low values
# [17] = locus YER133W, strain GLC7, hits give low values
# [18] = locus YFL009W, strain cdc4, hits give low values
# [19] = locus YFL029C, strain CAK1, hits give low values
# [20] = locus YFR003C, strain YPI1, hits give low values
# [21] = locus YFR019W, strain FAB1, hits give low values
# [22] = locus YFR028C, strain CDC14, hits give low values
# [23] = locus YGR040W, strain KSS1, hits give low values
# [24] = locus YGR052W, strain FMP48, hits give low values
# [25] = locus YGR092W, strain DBF2, hits give low values
# [26] = locus YHR030C, strain SLT2, hits give low values
# [27] = locus YHR079C, strain IRE1, hits give low values
# [28] = locus YHR082C, strain KSP1, hits give low values
# [29] = locus YHR205W, strain SCH9, hits give low values
# [30] = locus YIL147C, strain SLN1, hits give low values
# [31] = locus YJL095W, strain BCK1, hits give low values
# [32] = locus YJL128C, strain PBS2, hits give low values
# [33] = locus YJL157C, strain FAR1, hits give low values
# [34] = locus YJR016C, strain ILV3, hits give low values
# [35] = locus YJR066W, strain TOR1 (second series), hits give low values
# [36] = locus YJR066W, strain TOR1, hits give low values
# [37] = locus YKL048C, strain ELM1, hits give low values
# [38] = locus YKL067W, strain YNK1, hits give low values
# [39] = locus YKL101W, strain HSL1, hits give low values
# [40] = locus YKL193C, strain SDS22, hits give low values
# [41] = locus YKL203C, strain TOR2, hits give low values
# [42] = locus YLR113W, strain HOG1, hits give low values
# [43] = locus YLR133W, strain CKI1, hits give low values
# [44] = locus YLR403W, strain SFP1, hits give low values
# [45] = locus YML070W, strain DAK1, hits give low values
# [46] = locus YMR001C, strain CDC5, hits give low values
# [47] = locus YMR205C, strain PFK2 (second series), hits give low values
# [48] = locus YMR277W, strain FCP1, hits give low values
# [49] = locus YNL006W, strain LST8, hits give low values
# [50] = locus YNL020C, strain ARK1, hits give low values
# [51] = locus YNL161W, strain CBK1, hits give low values
# [52] = locus YNL183C, strain NPR1, hits give low values
# [53] = locus YNL207W, strain RIO2, hits give low values
# [54] = locus YNL222W, strain SSU72, hits give low values
# [55] = locus YNL307C, strain MCK1 (second series), hits give low values
# [56] = locus YOL078W, strain AVO1, hits give low values
# [57] = locus YOL136C, strain PFK27, hits give low values
# [58] = locus YOR061W, strain CKA2, hits give low values
# [59] = locus YOR119C, strain RIO1, hits give low values
# [60] = locus YOR231W, strain MKK1, hits give low values
# [61] = locus YOR329C, strain SCD5, hits give low values
# [62] = locus YPL031C, strain PHO85, hits give low values
# [63] = locus YPL153C, strain RAD53, hits give low values
# [64] = locus YPL204W, strain HRR25, hits give low values
# [65] = locus YPL209C, strain IPL1, hits give low values
# [66] = locus YPL256C, strain CLN2, hits give low values
# [67] = locus YPR025C, strain CCL1, hits give low values
# [68] = locus YPR106W, strain ISR1, hits give low values
# [69] = locus YPR111W, strain DBF20, hits give low values
# [70] = strain NNK1, hits give low values
# [71] = strain TSCII, hits give low values
smiles,measurement,setting,value
NNC(=O)c1csc(Cc2c(Cl)sc3ccc(Cl)cc23)n1,normalized growth,[1],0.979
same,normalized growth,[2],0.983
same,normalized growth,[3],1
same,normalized growth,[4],0.993
same,normalized growth,[5],0.996
same,normalized growth,[6],0.985
same,normalized growth,[7],0.996
same,normalized growth,[8],0.985
same,normalized growth,[9],1
same,normalized growth,[10],0.975
same,normalized growth,[11],1.02
same,normalized growth,[12],0.986
same,normalized growth,[13],0.968
same,normalized growth,[14],0.996
same,normalized growth,[15],0.979
same,normalized growth,[16],1.01
same,normalized growth,[17],0.979
same,normalized growth,[18],0.991
same,normalized growth,[19],0.971
same,normalized growth,[20],0.994
same,normalized growth,[21],0.992
same,normalized growth,[22],0.994
same,normalized growth,[23],0.988
same,normalized growth,[24],1.11
same,normalized growth,[25],0.969
same,normalized growth,[26],1
same,normalized growth,[27],0.977
same,normalized growth,[28],1.04
same,normalized growth,[29],1.01
same,normalized growth,[30],0.99
same,normalized growth,[31],0.994
same,normalized growth,[32],0.998
same,normalized growth,[33],0.994
same,normalized growth,[34],0.981
same,normalized growth,[35],0.983
same,normalized growth,[36],1.05
same,normalized growth,[37],1
same,normalized growth,[38],1
same,normalized growth,[39],1.02
same,normalized growth,[40],0.983
same,normalized growth,[41],1.04
same,normalized growth,[42],1.07
same,normalized growth,[43],1
same,normalized growth,[44],0.978
same,normalized growth,[45],1.01
same,normalized growth,[46],0.989
same,normalized growth,[47],1.01
same,normalized growth,[48],0.981
same,normalized growth,[49],0.998
same,normalized growth,[50],0.999
same,normalized growth,[51],0.983
same,normalized growth,[52],1.03
same,normalized growth,[53],0.983
same,normalized growth,[54],0.986
same,normalized growth,[55],1.01
same,normalized growth,[56],0.976
same,normalized growth,[57],1
same,normalized growth,[58],1.01
same,normalized growth,[59],1.07
same,normalized growth,[60],0.986
same,normalized growth,[61],0.99
same,normalized growth,[62],0.984
same,normalized growth,[63],0.974
same,normalized growth,[64],0.971
same,normalized growth,[65],0.984
same,normalized growth,[66],1.03
same,normalized growth,[67],0.995
same,normalized growth,[68],0.998
same,normalized growth,[69],0.992
same,normalized growth,[70],0.984
same,normalized growth,[71],0.982
CNC(=O)n1nc(C)c(Cc2csc3ccc(Cl)cc23)c1C,normalized growth,[1],0.995
same,normalized growth,[2],0.998
same,normalized growth,[3],0.984
same,normalized growth,[4],0.997
same,normalized growth,[5],0.991
same,normalized growth,[6],0.994
same,normalized growth,[7],0.997
same,normalized growth,[8],1.01
same,normalized growth,[9],0.993
same,normalized growth,[10],1
same,normalized growth,[11],0.943
same,normalized growth,[12],1
same,normalized growth,[13],0.99
same,normalized growth,[14],0.99
same,normalized growth,[15],0.976
same,normalized growth,[16],0.906
same,normalized growth,[17],0.959
same,normalized growth,[18],0.999
same,normalized growth,[19],0.993
same,normalized growth,[20],0.993
same,normalized growth,[21],0.928
same,normalized growth,[22],0.978
same,normalized growth,[23],0.95
same,normalized growth,[24],0.989
same,normalized growth,[25],0.949
same,normalized growth,[26],0.935
same,normalized growth,[27],0.893
same,normalized growth,[28],0.936
same,normalized growth,[29],0.921
same,normalized growth,[30],0.993
same,normalized growth,[31],0.94
same,normalized growth,[32],0.934
same,normalized growth,[33],0.961
same,normalized growth,[34],0.994
same,normalized growth,[35],0.931
same,normalized growth,[36],1.02
same,normalized growth,[37],0.983
same,normalized growth,[38],0.91
same,normalized growth,[39],0.951
same,normalized growth,[40],0.991
same,normalized growth,[41],0.996
same,normalized growth,[42],0.902
same,normalized growth,[43],0.937
same,normalized growth,[44],0.942
same,normalized growth,[45],0.917
same,normalized growth,[46],0.988
same,normalized growth,[47],0.933
same,normalized growth,[48],0.988
same,normalized growth,[49],0.988
same,normalized growth,[50],0.934
same,normalized growth,[51],0.993
same,normalized growth,[52],0.896
same,normalized growth,[53],0.993
same,normalized growth,[54],0.992
same,normalized growth,[55],0.925
same,normalized growth,[56],0.991
same,normalized growth,[57],0.926
same,normalized growth,[58],0.957
same,normalized growth,[59],1.03
same,normalized growth,[60],0.894
same,normalized growth,[61],0.997
same,normalized growth,[62],0.966
same,normalized growth,[63],0.936
same,normalized growth,[64],0.926
same,normalized growth,[65],0.993
same,normalized growth,[66],0.855 (active)
same,normalized growth,[67],0.998
same,normalized growth,[68],0.999
same,normalized growth,[69],0.979
same,normalized growth,[70],0.991
same,normalized growth,[71],0.989
COc1ccc(C(=O)NCc2csc3ccc(Cl)cc23)cc1OC,normalized growth,[1],0.971
same,normalized growth,[2],0.97
same,normalized growth,[3],0.985
same,normalized growth,[4],0.975
same,normalized growth,[5],0.975
same,normalized growth,[6],0.982
same,normalized growth,[7],0.986
same,normalized growth,[8],0.973
same,normalized growth,[9],0.981
same,normalized growth,[10],0.979
same,normalized growth,[11],0.986
same,normalized growth,[12],0.971
same,normalized growth,[13],0.955
same,normalized growth,[14],0.975
same,normalized growth,[15],0.982
same,normalized growth,[16],0.977
same,normalized growth,[17],0.978
same,normalized growth,[18],0.97
same,normalized growth,[19],0.974
same,normalized growth,[20],0.977
same,normalized growth,[21],1
same,normalized growth,[22],0.977
same,normalized growth,[23],0.994
same,normalized growth,[24],1.05
same,normalized growth,[25],0.981
same,normalized growth,[26],1.03
same,normalized growth,[27],1.01
same,normalized growth,[28],1.05
same,normalized growth,[29],0.972
same,normalized growth,[30],0.975
same,normalized growth,[31],1.05
same,normalized growth,[32],0.92
same,normalized growth,[33],0.988
same,normalized growth,[34],0.975
same,normalized growth,[35],1.01
same,normalized growth,[36],1.07
same,normalized growth,[37],0.98
same,normalized growth,[38],0.987
same,normalized growth,[39],0.994
same,normalized growth,[40],0.977
same,normalized growth,[41],1.05
same,normalized growth,[42],0.92
same,normalized growth,[43],0.976
same,normalized growth,[44],0.994
same,normalized growth,[45],0.983
same,normalized growth,[46],0.979
same,normalized growth,[47],0.986
same,normalized growth,[48],0.973
same,normalized growth,[49],0.983
same,normalized growth,[50],0.985
same,normalized growth,[51],0.975
same,normalized growth,[52],0.999
same,normalized growth,[53],0.962
same,normalized growth,[54],0.972
same,normalized growth,[55],0.972
same,normalized growth,[56],0.977
same,normalized growth,[57],0.98
same,normalized growth,[58],1
same,normalized growth,[59],1.05
same,normalized growth,[60],0.983
same,normalized growth,[61],0.975
same,normalized growth,[62],0.994
same,normalized growth,[63],0.995
same,normalized growth,[64],0.974
same,normalized growth,[65],0.972
same,normalized growth,[66],0.947
same,normalized growth,[67],0.976
same,normalized growth,[68],0.966
same,normalized growth,[69],0.954
same,normalized growth,[70],0.97
same,normalized growth,[71],0.984
